Laboratory results taken from PubChem BioAssay (EPA / NIEHS).
Activity calls are given as the source filed them. Rule for the calls: active = hit-call score of the fitted dose curve at least 0.9, where 1 is the maximum; inactive = score below 0.9.

Assay: ATG_MRE_CIS: Attagene CIS-FACTORIAL HepG2 Assay for human Metal Responsive Element (MRE) (AID 2282954)
Settings: HepG2 MRE cis-reporter transcription, Attagene multiplex; actives raise or lower the signal
Experimental: ATG_CIS is a cell-based, multiplexed-readout assay that uses HepG2, a human liver cell line, with measurements taken at 24 hours after chemical dosing in a 24-well plate.ATG_MRE_CIS is one of 52 assay component(s) measured or calculated from the ATG_CIS assay. It is designed to make measurements of mRNA induction, a form of inducible reporter, as detected with fluorescence intensity signals by Reverse transcription polymerase chain reaction (RT-PCR) and Capillary electrophoresis technology.Data from the assay component ATG_MRE_CIS was analyzed into 1 assay endpoint. This assay endpoint, ATG_MRE_CIS, was analyzed with bidirectional fitting relative to DMSO as the negative control and baseline of activity. Using a type of inducible reporter, measures of mRNA for gain or loss-of-signal activity can be used to understand the reporter gene at the transcription factor-level as they relate to the gene MTF1. Furthermore, this assay endpoint can be referred to as a primary readout, because this assay has produced multiple assay endpoints where this one serves a reporter gene function. To generalize the intended target to other relatable targets, this assay endpoint is annotated to the dna binding intended target family, where the subfamily is zinc finger.
Human liver HepG2 cells are transiently transfected with multiple reporter transcription units (MRTUs) in 6-well plates using FuGene 6 reagent (Roche; 3 ml FuGene/1 mg DNA). The MRTU constructs are regulated by a cis-regulating element (promoter). […] A major difference between the CIS and TRANS system is that in CIS activities of endogenous TFs are measured, whereas the TRANS assay evaluates changes in activities of exogenous, chimeric NR-Gal4 proteins. […] At the end of 24 hour incubation, total RNA was isolated using TriZol reagent (Invitrogen). The isolated RNA is then reverse-transcribed using oligo(dT) primer and Mo-MLV reverse transcriptase (Invitrogen) with DNAse I (Ambion) treatment for 30 min. The one-tenth of the produced cDNA was amplified by PCR using Taq DNA polymerase (Invitrogen) and two reporter sequence-specific primers. The PCR products were fluorescently labeled by primer extension with 6-arboxyfluorescein (6-FAM) 5'-labeled reporter sequence-specific primer (2 min at 95 C, 20 s at 68 C and 10 min at 72 C) and these products were digested with 5U of HpaI (New England Biolabs) for 2h at 37 C. The fragments were purified using Qiaquick PCR columns (Qiagen), analyzed on an ABI 3130xL genetic analyzer (Applied Biosystems) with peak positions identified by using a set of X-rhodamine (ROX)-labeled MapMarker1000 molecular weight standards (BioVentures). The raw capillary electrophoresis data was processed using Attagraph software (Attagene).

outcome, inactive:
CCNc1ccccc1
Cc1c(-c2cccnc2)c2ccccc2n1CCCCC(=O)O
COCCOCCOCCOC
COc1cccc(-c2ccc(/C=C\CN3CCCCCC3)cc2Cl)c1
CCOCCOCCOCCO
CC(=O)c1ccc2c(c1)[C@H](NC(=O)c1ccc(F)cc1)[C@@H](O)C(C)(C)O2
NC(=O)NO
CC(=O)OCCC(C)C
C=CCCCCCCCCC(=O)O
CC1(C)C(=O)N(Br)C(=O)N1Br
Cc1ccc(N)cc1O
O=C(NS(=O)(=O)/C=C/c1ccccc1)c1ccc(F)cc1Cl
COc1ccc(-n2nc(C(F)F)cc2-c2ccc(S(C)=O)cc2)cc1 (stereo not given)
CN(C)c1ccc(N=NS(=O)(=O)O)cc1
CCCCCCCCCCCCCCCO
CCCCCCCCO
O=C(O)CC(O)C(=O)O (stereo not given)
Clc1nc(Cl)c(Cl)c(Cl)c1Cl
CCCCC(CC)COC(=O)c1ccc(C(=O)OCC(CC)CCCC)cc1 (stereo not given)
CCCCCCCCCCCCc1ccccc1
O=C(O)c1cc(N=Nc2ccc(S(=O)(=O)Nc3ccccn3)cc2)ccc1O
Nc1ccc(Nc2ccccc2)cc1
CCCN(C1CCN(C(=O)C2CCNCC2)CC1)[C@@H]1CCc2ccc(OC)cc2C1
COC(=O)c1c(Cl)c(Cl)c(C(=O)OC)c(Cl)c1Cl
COC(=O)c1ccccc1O
Cn1c(=O)cc(Oc2ccc(F)cc2F)c2cnc(NCC(C)(C)O)nc21
CC(C)CC(C)(O)C#CC(C)(O)CC(C)C (stereo not given)
COC(=O)CC(=O)OC
C[C@](N)(Cc1ccc(O)c(O)c1)C(=O)O
CC/C(=C\C(=N/O)C(N)=O)C(C)[N+](=O)[O-] (stereo not given)
O=C(OC[C@H]1O[C@@H](OC(=O)c2cc(O)c(O)c(OC(=O)c3cc(O)c(O)c(O)c3)c2)[C@H](OC(=O)c2cc(O)c(O)c(OC(=O)c3cc(O)c(O)c(O)c3)c2)[C@@H](OC(=O)c2cc(O)c(O)c(OC(=O)c3cc(O)c(O)c(O)c3)c2)[C@@H]1OC(=O)c1cc(O)c(O)c(OC(=O)c2cc(O)c(O)c(O)c2)c1)c1cc(O)c(O)c(OC(=O)c2cc(O)c(O)c(O)c2)c1
On1ccccc1=S
CCC(C)(C)C(=O)O[C@H]1C[C@@H](C)C=C2C=C[C@H](C)[C@H](CC[C@@H]3C[C@@H](O)CC(=O)O3)[C@H]21

AC50, active:
O=c1n(CC2CO2)c(=O)n(CC2CO2)c(=O)n1CC1CO1 (stereo not given) 59 µM
Oc1ccc2c(c1)-c1ccccc1C2 40.8 µM
CC[C@H](C)C(=O)O[C@H]1C[C@@H](C)C=C2C=C[C@H](C)[C@H](CC[C@@H]3C[C@@H](O)CC(=O)O3)[C@H]21 10.5 µM
O=c1[nH]c2ccc(S(=O)CCN3CCC(Cc4ccc(F)cc4)CC3)cc2o1 (stereo not given) 155 µM
Fc1ccccc1[C@@H](F)COC1CCC(Nc2ncnc3[nH]ncc23)CC1 (stereo not given in full) 103 µM
COc1ccc2sc(C(=O)Nc3nnn[nH]3)c(OC(C)C)c2c1 91.1 µM
CCCCCCc1ccc(O)cc1O 54.1 µM
